PostGolgi yeast = phenotypic screen on post-Golgi transport, primary screen. hit rate 0.9% among 98,000. post-Golgi transport phenotypic cell assay. inhibition, % at 10 µM;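 further: yeast cells grown in 1536-well plates; yeast grown about 18 h at 30C before absorbance read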
CYP2C19 inh = blockers of cytochrome P450 2C19 activity – biochemical, luminescence, ADME assay, primary screen | P33261 | CYP2C19 Supersomes, luciferin-H EGE luminescence, 30 min | inhibition, % at 5 µM | hit rate 21% among 96,000 | AID 778, 2007;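 active means CYP2C19 inhibition above a set limit at 5 µM in the primary screen, cut at about 50% in these data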
PostGolgi ctrl = growth inhibition of yeast control strain, primary screen, counter-screen for post-Golgi transport modulator project. AID 738, 2007. efflux-deficient yeast background strain, growth absorbance A615, 16 h. hit rate 5% among 98,000. inhibition, % at 10 µM
CYP2C9 activ = human CYP2C9 activators, primary screen, biochemical, luminescence; recombinant CYP2C9, luciferin-H conversion; hits give high values; factor 1 = untreated enzyme, 0 = blocked; activation factor at 5 µM; hit rate 1.4% among 96,000;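 active means activation factor of 2 or more for CYP2C9 at a 5 µM dose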
Target sequence (P11712 whole entry, looked up): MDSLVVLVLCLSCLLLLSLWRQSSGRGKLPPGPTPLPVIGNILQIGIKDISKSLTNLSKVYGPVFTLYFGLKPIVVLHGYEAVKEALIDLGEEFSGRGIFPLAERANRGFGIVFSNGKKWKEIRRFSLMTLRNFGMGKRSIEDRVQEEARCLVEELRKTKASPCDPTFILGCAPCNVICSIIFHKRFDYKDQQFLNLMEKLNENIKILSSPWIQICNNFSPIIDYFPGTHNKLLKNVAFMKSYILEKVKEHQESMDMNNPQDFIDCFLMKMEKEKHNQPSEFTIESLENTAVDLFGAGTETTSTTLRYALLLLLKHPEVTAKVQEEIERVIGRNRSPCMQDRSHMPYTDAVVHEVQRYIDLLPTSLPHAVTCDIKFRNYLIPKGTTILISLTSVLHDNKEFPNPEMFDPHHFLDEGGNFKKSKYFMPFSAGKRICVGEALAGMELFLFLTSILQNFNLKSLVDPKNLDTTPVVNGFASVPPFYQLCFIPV
CYP2C19 act = human CYP2C19 activators, primary screen, biochemical, luminescence; Cytochrome P450 2C19 (Homo sapiens), P33261; recombinant CYP2C19, luciferin-H EGE luminescence; hits give high values; 0 = fully inhibited enzyme, 1 = untreated enzyme; activation factor at 5 µM; 96,000 tested, under 10 active; AID 1025, 2008;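 active means activation factor of at least 2 at 5 µM in the primary screen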
CYP2C9 inh = blockers of cytochrome P450 2C9 activity – biochemical, luminescence, ADME assay, primary screen | P11712 | AID 777, 2007 | hit rate 20% among 96,000 | CYP2C9 Supersomes, luciferin-H conversion | inhibition, % at 5 µM;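 active means blocking of liver enzyme CYP2C9 beyond about 50% at 5 µM, limit read from the data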
Hits are given with their value; n = inactive; x = not tested or not shown. Rows were chosen to be rich in hits. Some 32% of all compounds tested hit in one or more screens of this group. Unless noted, no stated cut-off is given here; in the data, active means inhibition above about 30%; inactive means the rest.

SMILES | PostGolgi yeast | CYP2C19 inh | PostGolgi ctrl | CYP2C9 activ | CYP2C19 act | CYP2C9 inh
CCCCNC(=O)c1cc2c(-c3ccc(Cl)cc3)nn(C)c2s1 | n | n | n | n | n | 59
Cc1ccccc1Cn1nc(C)c(NC(=O)c2noc3c2CCCC3)c1C | n | n | n | n | n | 57.9
CCOC(=O)Cc1csc(SCC(=O)c2c(N)n(CC(C)C)c(=O)n(C)c2=O)n1 | n | n | n | n | n | n
O=C(NCc1ccc2c(c1)OCO2)c1ccc(Cl)c(S(=O)(=O)N2CCOCC2)c1 | n | n | n | n | n | 68
COc1ccc(C2(CCN)CC(C)N(C)CC2C)cc1 (stereo not given) | n | n | n | n | n | n
CSCCC1NC(=O)N(CC(=O)Nc2ccc(N3CCCCC3)cc2)C1=O (stereo not given) | n | n | n | n | n | n
Cc1cccc(NC(=S)c2nc3ccccc3s2)c1 | n | n | n | n | n | n
COCCOC(=O)C1=C(C)NC(=O)NC1c1c(F)cccc1Cl (stereo not given) | n | n | n | n | n | n
CC(C)(C)C(=O)Nc1ccc(C(=O)Nc2cccnc2)cc1 | n | n | n | n | n | n
CC(=O)CCCCn1c(=O)c2c(ncn2C)n(C)c1=O | n | n | n | n | n | 51
COc1nc(-c2ccccc2)ccc1-c1noc(-c2cccnc2)n1 | n | n | n | n | n | n
C/C=C/c1ccc(OCCCn2cncn2)c(OC)c1 | n | 89 | n | n | n | 50
CCN(CC)CCn1c(NCc2nc3ccccc3n2Cc2ccccc2)nc2ccccc21 | n | n | n | n | n | 86
CCN(CC)c1ccc(NC(=O)c2cccc(OC)c2)c(C)c1 | n | n | n | 2.5 | n | n
CC1(C)CC(=O)C2=C(C1)OC(N)=C(C#N)C21C(=O)N(Cc2ccccc2Cl)c2ccccc21 (stereo not given) | n | 86 | n | n | n | 94
CCC1CCCCN1S(=O)(=O)c1ccc(C(=O)Nc2nnc(-c3ccccc3Cl)o2)cc1 (stereo not given) | n | x | n | x | x | x
CCCn1c(SCC(=O)Nc2cc(Cl)ccc2OC)n[nH]c1=O | n | 90.5 | n | n | n | n
CCOC(=O)c1cnc2sc3c(n2c1=O)CCCC3 | n | n | n | n | n | n
COC(=O)C1=C(C)N(C2CCCCC2)C(=O)C1 | n | 55.4 | n | n | n | n
COc1ccccc1OCC(=O)NCc1cccs1 | n | 58.6 | n | n | n | n
COc1ccc(-c2noc(C3CCCN(S(=O)(=O)c4cccc(Cl)c4)C3)n2)cc1OC (stereo not given) | n | 94 | n | n | n | 87
Cc1onc(-c2ccccc2Cl)c1C(N)=O | n | n | n | n | n | n
COCCCNC(=O)Cn1nnc(-c2ccccc2NC(=O)c2ccccc2F)n1 | x | 57 | x | n | n | 88
O=C(CSc1n[nH]c(=O)n1C1CC1)Nc1cc(Cl)ccc1Oc1ccccc1 | n | 58.7 | n | n | n | 82.7
COc1ccc(NC(=O)CCSc2nnc(C)s2)cc1 | n | n | n | n | n | n
SMILES | PostGolgi yeast | CYP2C19 inh | PostGolgi ctrl | CYP2C9 activ | CYP2C19 act | CYP2C9 inh
Cc1ccc2c(c1)C1CCCC3C1N2CC(=O)N3Cc1ccccc1 (stereo not given) | n | 99.3 | n | n | n | 100.1
O=C(Nc1cccnc1)c1ccc2c(c1)C(=O)N(Cc1cccnc1)C2=O | n | n | 30 | n | n | n
Cc1nn(C(C)(C)C)c(OC(=O)c2ccc3c(c2)OCO3)c1Sc1ccccc1 | n | n | n | n | n | n
Cc1ccc(NC2=CC(=O)CCC2)cc1C | n | n | n | n | n | n
CN(C)CCCNC(=O)C1CCNCC1 | n | n | n | n | n | n
CCCOc1ccc(N2C(=O)CC(NCCc3ccc(S(N)(=O)=O)cc3)C2=O)cc1 (stereo not given) | n | n | n | n | n | n
Cc1nn(-c2ccccc2)c2sc(C(=O)OC3CCOC3=O)cc12 (stereo not given) | n | n | n | n | n | 68
CCCC1(C)Nc2ccccc2-c2nc3ccccc3n21 (stereo not given) | n | 64.3 | n | n | n | 58.9
O=C(c1cccc(Cl)c1)c1nn(-c2ccccc2)c(=O)cc1C(F)(F)F | n | n | n | n | n | n
O=C1C2C3c4ccccc4C(c4ccccc43)C2C(=O)N1c1nc(-c2ccccc2)cs1 (stereo not given) | n | n | n | n | n | 62
O=C(c1cccc(F)c1)N1CCC(N2CCOCC2)CC1 | n | 56 | n | n | n | n
COc1cccc(NC(=O)c2cn(C)c(=O)c3cc(OC)c(OC)cc23)c1 | n | n | n | n | n | n
